Experimental data taken from ChEMBL document CHEMBL4513147, “CO-ADD screening of Armstrong State University (GA, USA) compounds”.
Entries with a potency or affinity are not part of this list.

Each compound was assayed on Cryptococcus neoformans. Details: Concentration 32 ug.mL-1; ASSAY_TEST Inhibition of Fungal Growth; detection method Resazurin; Absorption (OD600-OD570); plate type 384well; NBS; CORNING #3640.

Row | Structure (SMILES) | Inhibition
1 | Cc1ccc(C=C2CN(C(=O)OC(C)(C)C)C/C(=C\c3ccc(C)cc3C)C2=O)c(C)c1 | -52.76%
2 | COc1cc2c(cc1OC)C(=O)C(=Cc1ccco1)CC2 | -192.19%
3 | COc1ccc2c(c1)C(=O)C(=Cc1cccnc1Br)CC2 | -14.82%
4 | COc1cc2c(cc1OC)C(=O)C(=Cc1ccoc1)CC2 | -157.54%
5 | COc1ccc2c(c1)CCC(=Cc1ccccn1)C2=O | -41.47%
6 | COc1ccc2c(c1)C(=O)C(=Cc1cncc(Br)c1)CC2 | -18.22%
7 | COc1cccc2c1CCC(=Cc1ccco1)C2=O | 7.54%
8 | COc1ccc2c(c1)C(=O)C(=Cc1cnccc1OC)CC2 | -28.9%
9 | COc1ccc2c(c1)CCC(=Cc1cccnc1Cl)C2=O | -15.01%
10 | COc1ccc2c(c1)CCC(=Cc1ccncc1)C2=O | -80.91%
11 | COc1ccc2c(c1)C(=O)C(=Cc1ccoc1)CC2 | -57.68%
12 | COc1ccc2c(c1)CCC(=Cc1ccco1)C2=O | -43.38%
13 | COc1ccc2c(c1)C(O)C(=Cc1cccnc1Cl)CC2 (stereo unspecified) | -69.16%
14 | COc1ccc2c(c1)CCC(=Cc1ccc(OC)nc1)C2=O | -60.31%
15 | COc1cccc2c1CCC(=Cc1ccoc1)C2=O | -46.61%
16 | CC(C)(C)OC(=O)N1CC(=Cc2ccoc2)C(=O)/C(=C/c2ccoc2)C1 | -84.77%

Row | Structure (SMILES) | Inhibition
17 | COc1ccc2c(c1)C(=O)C(=Cc1cccc(C=C3CCc4ccc(OC)cc4C3=O)c1)CC2 | -34.17%
18 | COc1cccc2c1CCC(=Cc1cccc(C=C3CCc4c(OC)cccc4C3=O)c1)C2=O | -91.11%
19 | COc1ccc2c(c1)CCC(=Cc1cccnc1)C2=O | -44.32%
20 | COc1ccc2c(c1)C(=O)C(=Cc1ccccn1)CC2 | -7.78%
21 | COc1ccc2c(c1)C(=O)C(=Cc1cccnc1Cl)CC2 | -40.92%
22 | COc1ccc2c(c1)CCC(=Cc1cnccc1OC)C2=O | -48.3%
23 | COc1ccc(/C=C/C(=O)c2ccc(OCc3ccc(Br)cc3)cc2)cc1OC | -82.08%
24 | COc1ccc2c(c1)CCC(=Cc1ccoc1)C2=O | -36.87%
25 | COc1ccc2c(c1)C(=O)C(=Cc1ccco1)CC2 | -54.58%
26 | CC(C)(C)OC(=O)N1CC(=Cc2ccco2)C(=O)/C(=C/c2ccco2)C1 | -64.29%
27 | COc1ccc2c(c1)C(=O)C(=Cc1cccnc1OC)CC2 | -33.37%
28 | COc1ccc2c(c1)CCC(=Cc1cccnc1Br)C2=O | -19.45%
29 | COc1ccc2c(c1)C(=O)C(=Cc1cccnc1)CC2 | 20.35%
30 | COc1ccc2c(c1)C(=O)C(=Cc1cccnc1Cl)CC2.Cl | -54.29%
31 | COc1ccc2c(c1)CCC(=Cc1cncc(Br)c1)C2=O | -1.36%
